Results: the supplement of paper PMC12669032
Values without a mark were called inactive.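 The calls were made as follows: active = AUC reduced over 20% with Padj below 0.05 in at least 2 of 3 replicates; inactive = otherwise.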

Tests used:
Test in all cases: growth AUC relative to DMSO control (median of replicates) (fraction); higher = more growth (less inhibition), active = hit call of the paper
Details in all cases: 20 µM; 24 h
[1] = system: Coprococcus comes
In short: (§1)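 Hourly OD600 readings over 24 h tracked anaerobic gut bacterial monocultures grown at 37 °C in mGAM from OD600 0.05 with 20 µM compound (1% DMSO). After the minimum OD was set to 0, area under the growth curve was normalised to the plate median of solvent-only wells, or to row and column medians on the industrial chemical plate. Values are medians of three biological replicates grown on separate days.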

[2] = system: Escherichia coli ED1a
In short: as §1

[3] = system: Escherichia coli IAI1
In short: as §1

[4] = system: Eubacterium rectale
In short: as §1

[5] = system: Fusobacterium nucleatum subsp. animalis
In short: as §1

[6] = system: Lactobacillus gasseri
In short: as §1

[7] = system: Lactobacillus paracasei
In short: as §1

[8] = system: Odoribacter splanchnicus
In short: as §1

[9] = system: Parabacteroides distasonis
In short: as §1

[10] = system: Parabacteroides merdae
In short: as §1

SMILES	growth AUC [1]	growth AUC [2]	growth AUC [3]	growth AUC [4]	growth AUC [5]	growth AUC [6]	growth AUC [7]	growth AUC [8]	growth AUC [9]	growth AUC [10]
CCN(CC)C(=O)SCc1ccccc1Cl	1.01	1.04	1	0.939	0.964	1.1	0.994	1.12	0.92	0.95
Nc1ccc(S(=O)(=O)Nc2nccs2)cc1	1.02	0.994	0.968	0.97	0.993	0.97	1.02	0.987	1	1.03
CCCCCCCC/C=C\CCCCCCCCCCCCC	1	0.987	1.03	0.946	0.961	1.08	0.875	0.968	1.01	0.991
Cc1cccc(C)c1O	1	1.04	1	0.923	0.993	1.06	0.978	0.943	0.995	0.995
O=C1NCCN1	1.04	1.05	1.06	1.01	1.03	0.984	0.904	1.04	1.02	1.04
CCOc1ccc(NC(=O)OC(C)C)cc1OCC	0.942	1.01	1.04	1.21	1.09	0.99	0.835	0.722 (active)	0.989	0.998
CCCCC(CC)COC(=O)COc1ccc(Cl)cc1C (stereo not given)	1.03	0.981	1.01	1.05	0.989	0.828	0.962	0.934	0.923	0.937
CCCCOCCOC(=O)COc1nc(Cl)c(Cl)cc1Cl	0.982	0.994	0.973	1.02	0.984	0.917	0.962	1.09	0.978	0.956
CCCCCCCCSCCO	0.974	0.955	0.936	1.04	0.902	0.94	0.93	1.03	0.915	0.966
O=C(Nc1ccc(F)cc1-c1ccc(Cl)c(Cl)c1)c1cn[nH]c1C(F)F	0.916	0.974	0.945	0.82	0.983	0.814	0.953	0.553 (active)	0.373 (active)	0.779 (active)
COC1CCC2(CC1)NC(=O)C(O)(c1cc(C)ccc1C)C2=O (stereo not given)	1.03	1.01	1.02	1.1	1.16	1.02	1.06	1.06	1.02	1.06
CCNc1nc(NC(C)(C)C)nc(OC)n1	1.03	1.04	1.03	1.06	1.01	1.03	1.01	1.07	1.07	0.99
CSc1nc(NC2CC2)nc(NC(C)(C)C)n1	0.981	1.03	1.03	0.974	1.06	1.05	0.987	1.11	1.02	0.991
C=C1C[C@]23C[C@@]1(O)CC[C@H]2[C@@]12C=C[C@H](O)[C@@](C)(C(=O)O1)[C@H]2[C@@H]3C(=O)O	0.975	0.982	1.01	1.14	0.967	0.921	0.94	0.779	0.778	0.995
Nc1ccc(O)cc1	1.01	1.06	1.01	1.12	1.12	1.08	1.08	1.05	0.954	1.04
Cc1cc(N(C)C)nc(Cl)n1	0.97	1.02	0.992	1.06	1.11	0.947	0.99	0.998	1.03	0.998
CCOC(=O)Nc1cccc(OC(=O)Nc2cccc(C)c2)c1	0.963	0.94	0.953	1.01	0.974	0.896	1.01	1.08	0.913	0.932
COc1nc(C)nc(NC(=O)NS(=O)(=O)c2ccccc2OCCCl)n1	1.02	0.948	1	0.987	0.953	0.933	0.982	1	0.98	0.97
CCCCCCCCc1c(CC)nc2ncnn2c1N	1.01	0.986	0.978	0.988	1.04	0.904	0.931	0.989	0.946	0.964
Cc1cc(CC(C)CC(C)(C)C)n(O)c(=O)c1.NCCO (stereo not given)	0.995	1.04	1	0.788	1.02	0.971	1.01	0.997	1	1.03

SMILES	growth AUC [1]	growth AUC [2]	growth AUC [3]	growth AUC [4]	growth AUC [5]	growth AUC [6]	growth AUC [7]	growth AUC [8]	growth AUC [9]	growth AUC [10]
CNC(=O)/C(=N/OC)c1ccccc1COc1cc(C)ccc1C	0.974	1.01	1	0.92	0.931	1.01	1.01	0.981	0.92	0.926
CCOC(=O)c1ccc(O)cc1	1	0.974	0.969	1.07	1.05	0.822	0.978	0.988	0.893	0.976
C[S+](C)CCC(=O)O.[Cl-]	0.97	0.985	1.01	0.923	0.939	1.08	1.01	0.979	0.959	1.02
CN(C)C=O	1.04	1.03	1.03	0.998	1.11	1.01	1.03	1.05	0.998	1.02
CC(=O)Nc1cc(NS(=O)(=O)C(F)(F)F)c(C)cc1C	0.977	0.978	0.976	0.947	0.983	1.12	0.563	1.03	1.05	0.966
CC(C)COC(=O)COc1cc(Cl)c(Cl)cc1Cl	1	1.01	0.998	1.02	1.01	0.91	1.08	0.969	0.971	0.946
CCOC(=O)C1=NN(c2ccc(Cl)cc2Cl)C(C)(C(=O)OCC)C1 (stereo not given)	0.97	0.993	0.989	0.903	0.985	1.06	0.883	1.04	0.918	0.928
CC(C)c1cc(Oc2ccccc2)cc(C(C)C)c1NC(=S)NC(C)(C)C	0.896	1.01	1.01	0.45 (active)	0.911	0.978	1.03	0.989	1.05	0.957
CC1(C)C(=O)Oc2ccc(OS(C)(=O)=O)cc21	0.992	0.984	1.01	1.03	1.1	0.983	0.965	0.993	1.01	0.979
CCCCCC(C)OC(=O)COc1ccc(Cl)c2cccnc12 (stereo not given)	0.795 (active)	0.933	0.989	0.177 (active)	1.01	0.865	0.925	1	0.741 (active)	0.943
NC(=O)Cc1cccc2ccccc12	1.04	0.99	1.01	0.994	1.06	1.04	1.01	0.992	1.01	1.01
CSc1nnc(C(C)(C)C)c(=O)n1/N=C/C(C)C	1.02	1.04	0.979	1.1	1.08	1.08	1.03	0.96	1.03	1.02
CC1COc2ccccc2N1C(=O)C(Cl)Cl (stereo not given)	0.887	0.985	0.973	0.989	0.688	0.903	1.11	0.979	0.931	0.95
CCC(C)c1cc([N+](=O)[O-])cc([N+](=O)[O-])c1OC(=O)OC(C)C (stereo not given)	0.867	0.911	0.929	1.02	0.611 (active)	0.859	0.951	1.09	0.979	0.929
CCCCC(CC)CN1C(=O)C2C(C1=O)[C@H]1C=C[C@@H]2C1 (mixture of isomers)	1.03	1.01	1.03	0.93	1.01	1.06	1.04	1.03	0.79 (active)	0.977
CN(C)C(=O)Nc1cc(C(C)(C)C)on1	0.99	0.997	1.01	0.949	0.959	1.06	1	0.942	1.01	1
CC(C)(NC(=O)NCc1ccccc1Cl)c1ccccc1	1.02	1.04	1.03	1.03	1.02	0.978	0.986	1.05	1.02	0.994
O=S(Cc1ccc(Cl)cc1)c1ccc(Cl)cc1 (stereo not given)	1	0.986	0.981	1.09	0.94	0.899	1.24	1.01	0.947	1
Cn1cc(C(=O)Nc2ccc(F)cc2-c2ccc(Cl)c(Cl)c2)c(C(F)F)n1	0.921	1.01	0.997	0.953	0.944	0.881	0.968	0.865	0.741 (active)	0.892
O=c1oc(-c2ccccc2)nc2ccccc12	0.996	0.967	0.946	0.948	0.935	0.971	0.915	0.893	1.05	0.988

SMILES	growth AUC [1]	growth AUC [2]	growth AUC [3]	growth AUC [4]	growth AUC [5]	growth AUC [6]	growth AUC [7]	growth AUC [8]	growth AUC [9]	growth AUC [10]
O=S(=O)(Cc1ccc(Cl)cc1)c1ccc(Cl)cc1	0.978	0.97	1.02	1.02	0.977	1.04	1.03	0.995	1	0.98
CCCN(CCC)C(=O)SCC	0.969	0.967	1.01	0.944	0.893	1.03	1.02	1	1.03	0.984
CCc1cccc(C)c1NC(=O)CS(=O)(=O)[O-].[Na+]	0.996	0.954	0.983	0.974	0.945	1.04	0.949	1.01	1.02	0.989
COC(=O)C(C)Oc1ccc(Oc2ncc(C(F)(F)F)cc2Cl)cc1 (stereo not given)	1.02	0.972	0.987	1.05	0.954	0.84	0.995	1.03	0.834	0.963
O=C(Nc1ccc(F)cc1)c1cccc(Oc2cccc(C(F)(F)F)c2)n1	0.993	0.95	0.95	1.02	0.927	0.87	0.927	1.07	0.905	0.911
CCNc1nc(N)[nH]c(=O)n1	1.02	0.991	1	0.995	0.953	1.01	1.02	1.01	1.04	0.995
O=S(=O)(Oc1ccc(Cl)cc1)c1ccccc1	0.997	0.981	0.967	0.874	0.872	0.99	1.08	0.987	0.974	0.957
CCCC(C)(C)C(=O)Nc1ccc(Cl)cc1	0.978	0.973	1.01	0.958	0.938	1.1	0.989	0.958	0.928	0.949
COC(=O)CCCOc1ccc(Cl)cc1Cl	0.968	0.983	0.958	1.1	0.966	0.916	0.916	0.925	0.791	0.97
Cc1c(C(=O)c2c[nH]n(C)c2=O)ccc(S(C)(=O)=O)c1C1=NOCC1	1.02	0.984	0.981	0.99	0.972	0.999	0.954	1.04	1.04	1
CCOCCOC(=O)C(C)Oc1ccc(Oc2ncc(C(F)(F)F)cc2Cl)cc1 (stereo not given)	0.989	0.996	0.986	1.05	1.05	0.952	1.02	1.07	0.859	0.991
Oc1c(Cl)cc(Cl)c(Cl)c1Cc1c(O)c(Cl)cc(Cl)c1Cl	0.19 (active)	0.867	0.856	0.0106 (active)	0.078 (active)	0.037 (active)	0.0796 (active)	0.018 (active)	0.026 (active)	0.0156 (active)
O=C(O)CCCc1c[nH]c2ccccc12	1.01	0.955	0.962	1.07	0.971	0.832	0.884	0.989	0.922	0.984
CCSC(=O)N(CC(C)C)CC(C)C	1.02	1.02	1.02	0.903	1.03	1.22	0.942	0.985	0.993	0.987
O.O=C(Nc1ccc([N+](=O)[O-])cc1Cl)c1cc(Cl)ccc1O	0.884	1	0.973	0.952	0.741	0.15 (active)	0.3 (active)	0.039 (active)	0.0373 (active)	0.0254 (active)
CC(C)([CH2][Sn]([CH2]C(C)(C)c1ccccc1)([CH2]C(C)(C)c1ccccc1)[O][Sn]([CH2]C(C)(C)c1ccccc1)([CH2]C(C)(C)c1ccccc1)[CH2]C(C)(C)c1ccccc1)c1ccccc1	0.98	0.999	0.978	0.998	1.03	0.963	0.988	1.06	1.04	0.954
CS(=O)(=O)c1ccc(C(=O)C2C(=O)C(O)CC(O)C2=O)c(Cl)c1COCC(F)(F)F (stereo not given)	1	0.988	0.972	0.798	1.02	1.02	0.987	0.98	1.03	0.998
O=C(O)COc1cccc(Cl)c1Cl	1.01	0.987	1.01	1.04	1.12	1.11	0.898	0.92	0.994	0.986
